SMN2 splice up = enhancers of SMN2 splice variant expression. HEK293 SMN2-luciferase splicing reporter, luminescence, 30-36 h. 2.8% of 210,000 active. Potency, µM (top dose mostly 46.1 µM), usual class: activators. AID 1458; also: nearly all actives have a fitted effect of over 55% in size
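HEK293 cells carry an SMN2 […]–luciferase reporter in which exon 7 inclusion puts luciferase in frame. Cells were plated 10-12 h before compound addition, then incubated 30-36 h at 37C. ONE-Glo luminescence was read; sodium butyrate at 4.5 mM final served as control.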
ELG1 genotoxic = induces genotoxicity in HEK293T cells with luciferase-tagged ELG1. 1.3% of 330,000 active. Potency, µM (doses to about 46 µM), usual class: activators. HEK293T ELG1-luciferase reporter, luminescence, 16 h; also: nearly all actives have a fitted effect of over 60% in size
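Cells (2,000/well) expressing the ELG1-luciferase fusion are dosed by pin tool and kept 16 hr at 37 °C, 5% CO2. Signal comes from ONE-Glo luciferase reagent after 30 min at room temperature.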
NPC1 prom act = activators of NPC1 promoter | Huh7 NPC1 promoter luciferase reporter, 24 h | Potency, µM (series often up to 9.22 µM), usual class: activators | 2.4% of 320,000 active | AID 485313; also: nearly all actives have a fitted effect of over 60% in size
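Compounds in DMSO were transferred onto Huh7 NPC1-luciferase reporter cells pre-incubated 2 h; after 24 h at 37 °C, Amplite reagent was dispensed and luminescence recorded 10 min later.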
Luc counter = counter-screen: inhibitors of Kinase-Glo firefly luciferase. Kinase-Glo luciferase, ATP luminescence, 8 min. Potency, µM (titrated, usually from 38.3 µM), hits mostly inhibitors. AID 1379. 0.28% of 200,000 active; also: nearly all actives have a fitted effect of over 60% in size
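Recombinant Kinase-Glo luciferase, 10 uM ATP (linear range), luciferin; imidazole pH 7.2 / KCl / MgCl2 / Tween / BSA buffer; 8 min RT; luminescence.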
FLuc counter = counter-screen for miR-21 project: firefly luciferase inhibitors or activators. P08659. purified FLuc, Km substrates, luminescence inhibition. Potency, µM (titrated, usually from 57.5 µM), most hits filed as inhibitors. 6.9% of 360,000 active. AID 588342; also: nearly all actives have a fitted effect of over 55% in size
Target sequence (P08659 whole entry, looked up): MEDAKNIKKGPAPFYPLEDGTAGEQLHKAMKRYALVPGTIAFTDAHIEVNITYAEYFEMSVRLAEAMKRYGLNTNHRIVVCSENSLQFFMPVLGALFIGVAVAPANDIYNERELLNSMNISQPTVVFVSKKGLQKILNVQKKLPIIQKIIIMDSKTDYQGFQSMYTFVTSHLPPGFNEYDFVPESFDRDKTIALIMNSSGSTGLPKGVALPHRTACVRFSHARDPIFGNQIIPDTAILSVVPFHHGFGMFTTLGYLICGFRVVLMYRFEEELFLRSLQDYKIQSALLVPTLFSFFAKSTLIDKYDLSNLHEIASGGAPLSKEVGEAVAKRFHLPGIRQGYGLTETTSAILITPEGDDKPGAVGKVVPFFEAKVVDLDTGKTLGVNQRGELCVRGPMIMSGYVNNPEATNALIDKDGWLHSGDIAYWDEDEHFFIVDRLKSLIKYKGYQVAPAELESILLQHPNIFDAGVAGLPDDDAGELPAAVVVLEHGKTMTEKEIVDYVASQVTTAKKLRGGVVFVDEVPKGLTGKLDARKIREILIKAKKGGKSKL
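Biochemical qHTS of compounds, final roughly 60 µM downward over six points, against 10 nM purified firefly luciferase using Km concentrations of substrates (10 uM D-luciferin, 10 uM ATP) in Tris acetate pH 7.5 buffer; luminescence output.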
Rab9 promoter act = Rab9 promoter activation | Huh7 Rab9 promoter-luciferase reporter, luminescence, 24 h | 2.8% of 320,000 active | Potency, µM (series often up to 9.22 µM), most hits filed as activators; also: nearly all actives have a fitted effect of over 60% in size
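Huh7 cells stably carrying Rab9 promoter–luciferase reporter, plated 1500 cells/well, compound added after 2 h and incubated 24 h at 37 °C; luciferase luminescence then read after 10 min with detection reagent.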
Hits are given with their value; . = inactive; ? = inconclusive; / = no result given; [ ] = remark or other dose. Rows were chosen to be rich in hits. Some 7.4% of all compounds tested hit in one or more screens of this group. Calls follow the shape of the dose curve; as a rule, active = well fitted curve in the direction sought with a large enough effect; inconclusive = small, poorly fitted or top-dose-only effect, or another doubt; inactive = no such curve, though single readings can be large; an effect the other way counts as inactive or inconclusive.

SMILES | SMN2 splice up | ELG1 genotoxic | NPC1 prom act | Luc counter | FLuc counter | Rab9 promoter act
CN=c1scc(C)n1/N=C/c1ccc(O)cc1O | 4.5µM | ? | 0.45µM | . | 0.43µM | 0.71µM
Cc1cc(C)nc(Nc2nc(-c3ccccc3)cs2)n1 | / | 1.6µM | ? | / | ? | 0.71µM
CNC(=S)N/N=C/c1ccc(-c2ccc(C(=O)O)cc2)o1 | / | ? | ? | / | 17µM | .
COc1cc(CNc2ccc3[nH]c(=O)[nH]c3c2)cc(Cl)c1OCc1ccc(F)cc1 | / | / | / | / | . | /
COC(=O)c1ccc(OCC2c3cc(OC)c(OC)cc3CCN2C(=O)c2cccc(C)c2)cc1 (configuration not stated) | / | / | / | / | . | /
Cc1ccc(NC(=O)c2ccc(OC(=O)COc3ccc(Cl)c(C)c3)cc2)cc1 | 13µM | ? | 2.2µM | . | ? | 3.5µM
O=c1c2ccccc2oc2cc(NCCCN3CCOCC3)ccc12 | / | ? | 4µM | / | 11µM | 3.5µM
Cc1ccc(SCc2nc(-c3ccc(C(=O)Nc4cc(C)ccc4C)cc3)oc2C)cc1 | / | / | / | / | . | /
O=C(CSc1nnc(-c2cccc(Cl)c2)o1)Nc1ccc2c(c1)OCCO2 | 11µM | 21µM | 3.5µM | . | . | 2.8µM
Cc1ccc(NC(=O)CCCc2ccccc2)nc1 | 15.8µM | ? | ? | . | 16.9µM | 3.98µM
Cc1cc(C)cc(CC2CC(=O)N(c3nc(C)cc(C)n3)C2=O)c1 (configuration not stated) | . | . | . | . | 21µM | ?
O=C(NC(=S)Nc1ccc(F)cc1)c1ccc2c(c1)OCCO2 | ? | ? | 0.631µM | . | 1.9µM | 0.501µM
O=C(Nc1nnc(SCC(=O)N2CCCCC2)s1)c1ccc(F)cc1F | / | . | . | / | 8.5µM | .
Cc1ncsc1C(=O)Nc1nc2c(s1)CC(C)CC2 (configuration not stated) | 12.6µM | 2.06µM | 1.78µM | ? | 2.13µM | ?
COC(=O)Cn1c(=NC(=O)c2cccc(OC)c2)sc2cc(OC)ccc21 | . | . | . | . | 3µM | .
Cc1nccc(-c2cccc(NC(=O)Nc3ccc(Cl)cc3)c2)n1 | / | . | . | / | 4.8µM | .
Cc1c(-c2ccccn2)c(=O)[nH]n1-c1ccc(F)cc1 | 5.6µM | ? | 3.5µM | . | 3µM | 0.5µM
CCOC(=O)c1sc(NC(=O)c2ccccc2OCC)nc1C | . | . | ? | . | . | ?
O=C(O)c1ccc2c3n(nc2c1)-c1ccc(Cl)cc1CO3 | / | . | ? | / | 1.9µM | ?
O=C(N/N=C/c1ccc(-c2ccccc2C(=O)O)o1)c1cccs1 | . | . | . | . | 13µM | .
Cc1ccc(/C=C2\OC(=O)c3ccccc32)cc1 | ? | ? | . | . | 1.1µM | .
COCCNC(=O)CCn1c(=O)c2cc(OC)c(OC)cc2n(CC(=O)Nc2ccc(Cl)cc2F)c1=O | . | / | / | / | . | /
O=C(NCc1ccccc1F)c1cccc(NC(=O)N2CCSc3ncccc32)c1 | / | / | / | / | . | /
COc1ccc(/C=C/C(=O)c2cc(O)ccc2O)cc1 | . | / | / | . | / | /
CCc1ccc(/C=C\C(=O)N2CCc3ccccc3C2)cc1 | . | ? | . | . | 7.6µM | .
SMILES | SMN2 splice up | ELG1 genotoxic | NPC1 prom act | Luc counter | FLuc counter | Rab9 promoter act
CC(=O)c1cccc(NC(=O)Nc2csc3c2CCCC3)c1 | / | . | . | / | 17µM | .
COc1cccc(-c2nc(-c3cccs3)no2)c1 | / | ? | 2.82µM | / | 0.269µM | 2.51µM
CC(=O)c1cc(C#N)c(SCc2ccncc2)nc1C | / | . | . | / | . | .
O=C(NCCc1ccccc1)Nc1ccc2c(c1)OCO2 | 14µM | ? | 2.5µM | . | 11µM | 1.4µM
Cc1cccc(C2NC(=O)c3c(sc4c3CCN(C)C4)N2)c1O (configuration not stated) | 15.8µM | / | / | / | 23.9µM | /
O=[N+]([O-])c1cccc(-c2nc(-c3ccccn3)no2)c1 | / | ? | 0.71µM | / | 4.8µM | 0.4µM
O=C(Cn1cnc2c(oc3ccccc32)c1=O)Nc1ccccc1C(F)(F)F | / | / | / | / | . | /
O=C(NCCOc1ccccc1)C(=O)c1c[nH]c2ccccc12 | / | . | . | / | 27µM | .
Cc1cnc(NC(=O)c2cccs2)s1 | / | ? | ? | / | 11µM | 1.4µM
Oc1cccc(/C=N/NC(=S)Nc2cccnc2)c1O | . | ? | . | . | ? | .
CCOCC(=O)Nc1nc2ccc(S(C)(=O)=O)cc2s1 | ? | . | . | . | ? | .
CN(C)S(=O)(=O)c1ccc(NC(=O)c2ccccn2)cc1 | 11µM | ? | 2.5µM | . | 13µM | 1.6µM
Cn1c(SCC(=O)c2ccccc2)nnc1-c1ccncc1 | . | . | . | . | . | .
O=C(O)CSc1cccc[n+]1[O-] | . | / | / | . | . | /
Cn1nc(C(=O)Nc2sc3c(c2C#N)CCCC3)ccc1=O | . | ? | . | . | 5.36µM | .
CCOc1ccc2nc(NC(=O)CN3CCN(c4ccccn4)CC3)sc2c1 | . | / | / | . | ? | /
CC1CCc2nc(NC(=O)C3CC3)sc2C1 (configuration not stated) | ? | . | ? | . | 23.9µM | ?
CC(=O)Nc1ccc(C(=O)OCc2ccc(Br)cc2)cc1 | . | . | . | . | . | .
OCC1OC(n2cnc3c(=S)nc[nH]c32)C(O)C1O (configuration not stated) | . | / | / | . | / | /
N/C(CS(=O)(=O)c1ccccn1)=N\OC(=O)c1ccc(Cl)cc1 | / | . | . | / | . | .
CCn1cnc2sc(C(=O)Nc3ccc4c(c3)OCO4)c(C)c2c1=O | 13µM | 8.9µM | ? | . | 11µM | 2.8µM
O=C(CSc1nnc(NC(=O)C2CCC2)s1)NC1CC1 | . | . | . | . | . | .
N#Cc1ccc(NC(=O)C2Cc3ccccc3CN2S(=O)(=O)c2ccc(F)cc2)cc1 (configuration not stated) | . | / | / | / | . | /
CC(C)OC(=O)c1sc2nc(-c3ccccc3)ccc2c1N | . | ? | 0.316µM | . | 0.301µM | 0.447µM
CC1CCCCN1CCCNC(=O)c1ccc2c(c1)sc1nc(-c3ccc(F)cc3)cn12 (configuration not stated) | / | / | / | / | . | /
SMILES | SMN2 splice up | ELG1 genotoxic | NPC1 prom act | Luc counter | FLuc counter | Rab9 promoter act
O=C(Nc1ccc(Br)cc1)C1OCCc2ccccc21 (configuration not stated) | / | . | . | / | 17µM | ?
Cn1c2ccccc2c(=O)c2ccc(-c3ccc4c(c3)OCO4)cc21 | / | ? | 1.26µM | / | 3.01µM | 1.12µM
CCOc1ccccc1NC(=O)c1cccc(S(=O)(=O)N(Cc2ccccc2)c2ccccc2OC)c1 | . | . | . | . | . | .
N#Cc1cnc2cc(-c3ccccc3)nn2c1N | / | . | ? | / | ? | ?
Cc1ccc2nc(-c3ccccc3)c(NC(=O)c3ccco3)n2c1 | . | . | . | . | . | .
CCC1(C)CC(=O)c2c(ccc3oc(C(=O)NCc4ccccc4)c(C)c23)O1 (configuration not stated) | 22µM | / | / | / | 9.5µM | /
